Consider 40 compounds from PubChem BioAssay (NCATS).

Each structure is given as a SMILES string. Results filed as inconclusive are left out. Calls of active or inactive are those of the source. Calls follow the shape of the dose curve; as a rule, active = well fitted cell-killing curve with a large enough effect; inconclusive = small, poorly fitted or top-dose-only effect, or effect the other way; inactive = no such curve, though single readings can be large or run the other way.
Potency is read from the fitted curve at half-maximal effect.

The experiment in a line: Quantitative High-Throughput drug screen in 47 multiple myeloma cell lines against the NCATS MIPE library collection: KMS34_JCRB cell viability assay (AID 1918985). Also: nearly all actives have a fitted effect of over 40% in size. As to conditions: KMS34 myeloma viability, CellTiter-Glo ATP luminescence, 48 h; series mostly up to 45.8 µM; viability, percent of control: at the top concentration. The source says: PI: Beverly A. Mock Ph.D.
Laboratory of Cancer Biology and Genetics,
Center for Cancer Research, National Cancer Institute,
National Institute of Health, Bethesda, Maryland
Drug resistance and disease progression are common in multiple myeloma (MM) patients, underscoring the need for new therapeutic combinations. […] We hypothesized that effective combinations would reduce MYC expression and enhance p16 activity. […] These preclinical data identify potentially useful drug combinations for evaluation in drug-resistant MM and reveal potential mechanisms of combined drug sensitivity.
Described herein is the primary MIPE qHTS used to cherrypick compounds. Validated compounds were then further tested for potential synergistic activiy.
[1] Peat TJ, Gaikwad SM, Dubois W, Gyabaah-Kessie N, Zhang S, Gorjifard S, Phyo Z, Andres M, Hughitt VK, Simpson RM, Miller MA, Girvin AT, Taylor A, Williams D, D'Antonio N, Zhang Y, Rajagopalan A, Flietner E, Wilson K, Zhang X, Shinn P, Klumpp-Thomas C, McKnight C, Itkin Z, Chen L, Kazandijian D, Zhang J, Michalowski AM, Simmons JK, Keats J, Thomas CJ, Mock BA. Drug combinations identified by high-throughput screening promote cell cycle transition and upregulate Smad pathways in myeloma. Cancer Lett. 2023 Aug 1;568:216284. doi: 10.1016/j.canlet.2023.216284. Epub 2023 Jun 24. PMID: 37356470; PMCID: PMC10408729.
SEQUENCE No. (e.g., 1, 2, 3, etc.); […] (e.g., Cells, Incubation, Reagent, etc.); VALUE and DESCRIPTION.
1; Cells; 5 uL; white, solid bottom 1536-well Greiner assay plate.
2; Compounds; 23 nL; Kalypsis pin tool (Wako USA) equipped with a 1536-well pin head to transfer to the assay plates.
3; Incubation; 48 hours; 37C incubation.
4; Reagent;5uL; CellTiter Glo (Promega).
5; Detector; 425V; Luminescence; Viewlux PerkinElmer.
NOTES (numbers refer to Sequence numbers above)
1. The cell-based screening methods employed in this study were like those previously published. Briefly, the corresponding myeloma cell lines were screened in 1,536-well plates with 500 cells, 5-uL per well for inhibition of cell viability (assessed by measuring ATP levels with CellTiterGlo).
2. NCATS MIPE 4.0 library of approved and investigational drugs were added using the Kalypsis pin tool. Wells treated with DMSO only for 100% viability and media only for 0% viability were used as controls.
3. The assay plates were covered and incubated for 48 hours in a 37C, 5% CO2 incubator with controlled humidity.
4. After 48 hours, CellTilter-GloTM luminescent substrate mix (Promega) reagent was added to the assay plate and plates we incubated for 5 min at room temperature.
5. Signal was measured as median relative luminescence units on a ViewLux (PerkinElmer) multiplate reader.
[1] Heske CM, Davis MI, Baumgart JT, Wilson K, Gormally MV, Chen L, Zhang X, Ceribelli M, Duveau DY, Guha R, Ferrer M, Arnaldez FI, Ji J, Tran HL, Zhang Y, Mendoza A, Helman LJ, Thomas CJ. Matrix Screen Identifies Synergistic Combination of PARP Inhibitors and Nicotinamide Phosphoribosyltransferase (NAMPT) Inhibitors in Ewing Sarcoma. Clin Cancer Res. 2017 Dec 1;23(23):7301-7311. doi: 10.1158/1078-0432.CCR-17-1121. Epub 2017 Sep 12. PMID: 28899971; PMCID: PMC6636827.
(Cellular ATP, detected with luciferase, serves as a proxy for viable cell number.)
`CCCCC(C)(C)[C@H](O)C=C[C@H]1[C@H](O)CC(=O)[C@H]1CC=CCCCC(=O)O`: the Potency is 5.9 µM (active).

As to `COC1CCC(C(=O)c2ccc3nc4c(cc3c2)CCCO4)CC1` (stereo not given), the Potency was 29.6 µM (active).

Take `C=CCc1cccc(C=NNC(=O)CN2CCN(Cc3ccccc3)CC2)c1O`: the Potency is 4.69 µM (active).

For `CC(O)=C(C#N)C(=O)Nc1ccc(C(F)(F)F)cc1`, the Potency was 18.7 µM (active).

Turning to `CN(C)c1ccc(-c2nc3ncc(Cl)c(N4CCN(CC(=O)Nc5nccs5)CC4)c3[nH]2)cc1`, the Potency is 2.96 µM (active).

Consider `COc1cc2ncn(-c3cc(OCc4ccccc4S(C)(=O)=O)c(C#N)s3)c2cc1OC`, for which the “viability, percent of control” value is 119% (inactive).

For the compound `COc1ccc2ccc(=O)oc2c1CC=C(C)C`, the Potency was 13.2 µM (active).

For the compound `CC1(C)C(N(O)C(=O)Nc2ccc(Cl)cc2)N(c2ccc(Cl)cc2)C(=O)N1CC(=O)NN=CC=Cc1ccc([N+](=O)[O-])o1` (stereo not given), the Potency was 7.43 µM (active).

In the case of `O=C(O)c1nc(=O)[nH]c(=O)[nH]1`, the “viability, percent of control” value was 104% [at 23.2 µM] (inactive).

Turning to `C[C@@H](N)c1ccc(C(=O)Nc2ccnc3[nH]ccc23)cc1`, the Potency is 20.9 µM (active).

For the compound `O=C(O)CCC=CCC[C@@H]1[C@H](N2CCCCC2)[C@@H](O)C[C@@H]1OCc1ccc(-c2ccccc2)cc1`, the “viability, percent of control” value was 122% (inactive).

With `C[C@@H]1C[C@H]2[C@@H]3CCC4=CC(=O)C=C[C@]4(C)[C@@]3(F)[C@@H](O)C[C@]2(C)[C@@]1(O)C(=O)CO`, the “viability, percent of control” value was 85.3% (inactive).

As for `CN(CC=CC#CC(C)(C)C)Cc1cccc2ccccc12`, the “viability, percent of control” value is 93.2% (inactive).

Consider `CN(C)CCOc1ccc(-c2nc(-c3ccc4c(c3)CCC4=NO)c(-c3ccncc3)[nH]2)cc1`, for which the Potency is 13.2 µM (active).

For the compound `O=c1[nH]c(=O)n([C@H]2C[C@@H](O)[C@@H](CO)O2)cc1I`, the Potency was 2.09 µM (active).

Take `Cc1ccccc1C(C(=O)NC1CCCCC1)N(C(=O)CNc1ccc(C#N)cc1)c1cccc(F)c1` (stereo not given): the “viability, percent of control” value is 95.8% (inactive).

Turning to `O=C(CO)N1CCC(c2[nH]nc(-c3ccc(Cl)cc3)c2-c2ccncn2)CC1`, the “viability, percent of control” value was 69.3% (inactive).

On to `O=C1C(c2c(O)[nH]c3ccccc23)=Nc2ccccc21`, for which the Potency is 7.43 µM (active).

`c1cc(OCCN2CCCCC2)cc(-c2n[nH]c3ccc(-c4ncn[nH]4)cc23)c1`: the Potency was 20.9 µM (active).

Consider `CC(=O)OCC(=O)[C@@]12OC(C)(C)O[C@H]1C[C@H]1[C@@H]3C[C@H](F)C4=CC(=O)C=C[C@]4(C)[C@@]3(F)[C@@H](O)C[C@@]12C`, for which the “viability, percent of control” value is 86.4% (inactive).

For `COc1cc(C=CC(=O)O)ccc1O`, the “viability, percent of control” value was 112% (inactive).

Turning to `O=C(CC12CC3CC(CC(C3)C1)C2)Nc1cccc2nc(NCCNCCO)ccc12`, the Potency is 26.4 µM (active).

For `CN(C)N=Nc1nc[nH]c1C(N)=O`, the “viability, percent of control” value is 97.4% (inactive).

In the case of `N#CC1(c2cccc(C(=O)Nc3cc(Oc4ccc5nc(NC(=O)C6CC6)sc5n4)ccc3F)c2Cl)CC1`, the “viability, percent of control” value was 91.1% (inactive).

Regarding `CN1C(=O)C[C@H](C(=O)N[C@@H](Cc2cnc[nH]2)C(=O)N2CCC[C@@H]2C(N)=O)NC1=O`, the Potency was 2.96 µM (active).

In the case of `C[C@@H]1CC=CC=CC=CC=C[C@@H](O[C@@H]2O[C@H](C)[C@@H](O)[C@H](N)[C@H]2O)C[C@@H]2O[C@](O)(C[C@@H](O)C[C@@H]3O[C@@H]3C=CC(=O)O1)C[C@H](O)[C@@H]2C(=O)O`, the Potency is 18.7 µM (active).

On to `C[C@]12C=CC(=O)C=C1CC[C@@H]1[C@@H]2[C@@H](O)C[C@@]2(C)[C@@H]1CC[C@]2(O)C(=O)CO`, for which the Potency is 0.187 µM (active).

As for `CN1CCC[C@H]1CCO[C@](C)(c1ccccc1)c1ccc(Cl)cc1`, the “viability, percent of control” value is 87.3% (inactive).

As to `Cc1ccccc1-n1c(Cn2nc(-c3cccc(O)c3)c3c(N)ncnc32)nc2cccc(C)c2c1=O`, the Potency was 3.32 µM (active).

As for `O=c1[nH]nc(OCCCc2ccc(Cl)cc2)c(NCc2cccnc2)c1Br`, the Potency was 20.9 µM (active).

As to `NCc1c[nH]c(=S)n1[C@H]1CCc2c(F)cc(F)cc2C1`, the Potency is 20.9 µM (active).

`CC(C)=CCCC(C)=CCCC(C)=CCCC(C)=CCCC(C)=CCCC(C)=CCCC(C)=CCCC(C)=CCCC(C)=CCO`: the “viability, percent of control” value was 120% (inactive).

With `C[C@@H]1[C@H](O)[C@@H](C)C=CC=CC=CC=CC=CC=CC=C[C@H](O[C@@H]2O[C@H](C)[C@H](O)[C@H](N)[C@@H]2O)C[C@@H]2O[C@](O)(C[C@@H](O)C[C@@H](O)[C@H](O)CC[C@@H](O)C[C@@H](O)CC(=O)O[C@H]1C)C[C@H](O)[C@@H]2C(=O)O`, the Potency was 11.8 µM (active).

Consider `CC(C)[C@H](O)C(=O)N[C@@H](C)C(=O)N[C@@H]1C(=O)N(C)CCc2ccccc21`, for which the “viability, percent of control” value is 106% (inactive).

`CN(C)CCOc1cc(-c2cn[nH]c2)ccc1NC(=O)C1COc2ccccc2O1` (stereo not given): the Potency is 9.35 µM (active).

For the compound `COc1c(C)cnc(Cn2cnc3c(Cl)nc(N)nc32)c1C`, the Potency is 0.105 µM (active).

Regarding `CCCCc1ccc(NS(=O)(=O)c2ccc(C)c(C(=O)N3CCN(c4cccc(C)c4C)CC3)c2)cc1`, the Potency is 18.7 µM (active).

For `COc1cc2nc(-c3cc(F)ccc3O)nc(N[C@@H]3CNC[C@@H]3C(C)(C)O)c2cc1OC`, the Potency is 16.6 µM (active).

As for `CCOc1ccccc1N=Nc1c(C)[nH]n(-c2nc(-c3ccccc3)cs2)c1=O`, the “viability, percent of control” value was 97.3% (inactive).

As to `COc1cc2nccc(Oc3ccc(NC(=O)Nc4cc(C)on4)c(Cl)c3)c2cc1OC`, the Potency was 4.18 µM (active).
